Reference: PubChem BioAssay (EPA / NIEHS)
Values joined by “and” are separate entries in the source; they are usually repeats but may differ in a detail not shown here. Equal entries are not always repeated. The source holds several records for some structures; these can differ, active in one and inactive in another. Active and inactive are the calls of the source. The calls were made as follows: active = hit-call score of the fitted dose curve at least 0.9, where 1 is the maximum; inactive = score below 0.9.

Columns and labels:
[1] = read-out: Monocyte Chemoattractant Protein-1 (MCP1), CCL2 (gene 6347); test: BSK_LPS_MCP1: BioMAP Diversity Plus: LPS Assay for Monocyte Chemoattractant Protein-1 (MCP1) Biomarker Activity (AID 2283081); details: primary human HUVEC with PBMC; actives raise or lower the signal;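 as to AC50: secreted MCP-1 protein quantified by ELISA in culture supernatant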
Outline: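 Human umbilical vein endothelial cells co-cultured with PBMC, LPS-stimulated; secreted MCP-1 measured by ELISA 24 h after compound addition. Bidirectional curve fitting against DMSO baseline; SRB total-protein staining in parallel cultures for cytotoxicity.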

[2] = BSK_LPS_PGE2: BioMAP Diversity Plus: LPS Assay for Prostaglandin E2 (PGE2) Biomarker Activity (AID 2283082); details: primary human HUVEC with PBMC; actives raise or lower the signal;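 as to AC50: secreted prostaglandin E2 measured by ELISA in LPS-stimulated co-culture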
Outline: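 Primary human endothelial cells and blood mononuclear cells, co-cultured with LPS, receive test chemical; PGE2 ELISA follows at 24 h, with SRB-stained parallel cultures flagging cytotoxicity.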

[3] = read-out: Macrophage colony-stimulating factor (MCSF), CSF1 (gene 1435); test: BSK_LPS_MCSF: BioMAP Diversity Plus: LPS Assay for Macrophage colony-stimulating factor (MCSF) Biomarker Activity (AID 2283083); details: primary human HUVEC with PBMC; actives raise or lower the signal
Outline: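 HUVEC–PBMC co-culture, M-CSF measured by ELISA 24 h after chemical dosing. Fitted in both directions relative to DMSO as negative control; overt cytotoxicity assessed by SRB total-protein staining in parallel cultures.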

[4] = read-out: Tissue Factor, F3 (gene 2152); test: BSK_LPS_TissueFactor: BioMAP Diversity Plus: LPS Assay for Tissue Factor Biomarker Activity (AID 2283084); details: primary human HUVEC with PBMC; actives raise or lower the signal
Outline: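 Human umbilical vein endothelial cells co-cultured with PBMC were dosed with compound. Cell-surface CD142 was measured by ELISA 24 h later. Activity was fitted bidirectionally against DMSO, with SRB total-protein staining in parallel cultures for cytotoxicity.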

[5] = read-out: Tumor necrosis factor (Homo sapiens) (UniProt P01375); test: BSK_LPS_TNFa: BioMAP Diversity Plus: LPS Assay for Tumour Necrosis Factor alpha (TNFa) Biomarker Activity (AID 2283085); details: primary human HUVEC with PBMC; actives raise or lower the signal;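 as to AC50: TNFa protein level quantified by ELISA in the co-culture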
Outline: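 ELISA-based TNFa endpoint in a human endothelial–PBMC co-culture sampled 24 h post-exposure. Curves were fitted in both directions using DMSO as baseline of activity.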

[6] = read-out: Vascular cell adhesion molecule 1 (VCAM1), VCAM1 (gene 7412); test: BSK_LPS_VCAM1: BioMAP Diversity Plus: LPS Assay for Vascular cell adhesion molecule 1 (VCAM1) Biomarker Activity (AID 2283086); details: primary human HUVEC with PBMC; actives raise or lower the signal
Outline: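 Measured by ELISA: VCAM-1 in LPS-activated HUVEC/PBMC co-cultures 24 h after treatment. Values reflect bidirectional fitting with DMSO as baseline.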

CD38, CD38 (gene 952) = test: BSK_SAg_CD38: BioMAP Diversity Plus: SAg Assay for CD38 Biomarker Activity (AID 2283087); details: primary human HUVEC with PBMC; actives raise or lower the signal
Outline: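 Measures CD38 on a human endothelial/PBMC co-culture driven by SEB and TSST-1, 24 h after compound exposure, using ELISA with fluorescence detection; DMSO defines baseline for bidirectional curve fitting.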

CD40, CD40 (gene 958) = test: BSK_SAg_CD40: BioMAP Diversity Plus: SAg Assay for CD40 Biomarker Activity (AID 2283088); details: primary human HUVEC with PBMC; actives raise or lower the signal
Outline: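 HUVEC plus PBMC co-culture, superantigen-activated, with CD40 read by ELISA 24 h after dosing. Curves fitted in both directions against DMSO. Overt cytotoxicity checked by parallel SRB total-protein staining.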

CD69, CD69 (gene 969) = test: BSK_SAg_CD69: BioMAP Diversity Plus: SAg Assay for CD69 Biomarker Activity (AID 2283089); details: primary human HUVEC with PBMC; actives raise or lower the signal;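 as to AC50: cell surface CD69 protein quantified by ELISA with fluorescence detection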
Outline: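 Endothelial/PBMC co-culture; chemical added; 24 h incubation; CD69 ELISA with fluorescence detection; bidirectional fit vs DMSO.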

[7] = read-out: Monocyte Chemoattractant Protein-1 (MCP1), CCL2 (gene 6347); test: BSK_SAg_MCP1: BioMAP Diversity Plus: SAg Assay for Monocyte Chemoattractant Protein-1 (MCP1) Biomarker Activity (AID 2283090); details: primary human HUVEC with PBMC; actives raise or lower the signal
Outline: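 Values derive from bidirectional fitting of ELISA-measured MCP1 against DMSO controls. Readings were taken 24 h after dosing human vascular endothelial cells co-cultured with peripheral blood mononuclear cells under superantigen stimulation.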

[8] = read-out: E-selectin (Homo sapiens) (UniProt P16581); test: BSK_SAg_Eselectin: BioMAP Diversity Plus: SAg Assay for Eselectin Biomarker Activity (AID 2283091); details: primary human HUVEC with PBMC; actives raise or lower the signal
Outline: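 Human umbilical vein endothelial cells co-cultured with peripheral blood mononuclear cells, SAg system. E-selectin is measured by ELISA 24 h after dosing and fitted bidirectionally against DMSO. Cytotoxicity is checked by SRB staining of parallel cultures.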

[9] = read-out: Monokine induced gamma interferon (MIG), CXCL9 (gene 4283); test: BSK_SAg_MIG: BioMAP Diversity Plus: SAg Assay for Monokine induced gamma interferon (MIG) Biomarker Activity (AID 2283092); details: primary human HUVEC with PBMC; actives raise or lower the signal
Outline: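 Measures CXCL9 protein by ELISA in a human vascular primary-cell co-culture (umbilical vein endothelium with PBMC) 24 h after chemical addition. Activity is scored up or down from the DMSO control.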

[10] = BSK_SAg_PBMCCytotoxicity: PBMC Cytotoxicity Assessment in the BioMAP Diversity Plus: SAg Assay (AID 2283093); details: primary human HUVEC with PBMC;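 also: PBMC viability measured as Alamar Blue reduction fluorescence at 546/580 nm; fitted both ways against DMSO so a hit may be loss or gain of signal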;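 as to AC50: PBMC superantigen activated with SEB plus TSST-1 one hour after compound addition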
Outline: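 Alamar Blue reduction (6 h, 546/580 nm) reports PBMC cytotoxicity after 90 h superantigen activation (SEB, TSST-1; 20 ng/mL final each) with 1 h compound pre-treatment. Gain or loss of signal fitted versus DMSO.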

[11] = read-out: Interleukin-8 (IL8), CXCL8 (gene 3576); test: BSK_SAg_IL8: BioMAP Diversity Plus: SAg Assay for Interleukin-8 (IL8) Biomarker Activity (AID 2283094); details: primary human HUVEC with PBMC; actives raise or lower the signal
Outline: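 Primary human endothelial cells with PBMC, exposed 24 h; IL-8 determined by ELISA, analysed bidirectionally relative to DMSO.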

[12] = BSK_SAg_SRB: Viability Assessment in the BioMAP Diversity Plus: SAg Assay (AID 2283096); details: primary human HUVEC with PBMC;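 also: cells read one day after compound addition; hits may be either gain or loss of signal compared with DMSO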
Outline: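 This overt-cytotoxicity endpoint quantifies protein in human endothelial/PBMC co-cultures at 24 h using SRB absorbance (560 nm) after trichloroacetic acid fixation. Values reflect signal change from the DMSO negative control, fitted bidirectionally.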

[13] = BSK_SAg_Proliferation: Cell Proliferation Assessment in the BioMAP Diversity Plus: SAg Assay (AID 2283095); details: primary human HUVEC with PBMC;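 also: relative cell number as total protein by SRB absorbance in sub-confluent culture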
Outline: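 A human primary co-culture of umbilical vein endothelium and blood mononuclear cells receives compound; relative cell number is quantified at 96 h by SRB staining and 560 nm absorbance, with DMSO-referenced bidirectional curve fitting.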

Measured: AC50

Sequence of E-selectin (Homo sapiens) (P16581 whole entry, looked up): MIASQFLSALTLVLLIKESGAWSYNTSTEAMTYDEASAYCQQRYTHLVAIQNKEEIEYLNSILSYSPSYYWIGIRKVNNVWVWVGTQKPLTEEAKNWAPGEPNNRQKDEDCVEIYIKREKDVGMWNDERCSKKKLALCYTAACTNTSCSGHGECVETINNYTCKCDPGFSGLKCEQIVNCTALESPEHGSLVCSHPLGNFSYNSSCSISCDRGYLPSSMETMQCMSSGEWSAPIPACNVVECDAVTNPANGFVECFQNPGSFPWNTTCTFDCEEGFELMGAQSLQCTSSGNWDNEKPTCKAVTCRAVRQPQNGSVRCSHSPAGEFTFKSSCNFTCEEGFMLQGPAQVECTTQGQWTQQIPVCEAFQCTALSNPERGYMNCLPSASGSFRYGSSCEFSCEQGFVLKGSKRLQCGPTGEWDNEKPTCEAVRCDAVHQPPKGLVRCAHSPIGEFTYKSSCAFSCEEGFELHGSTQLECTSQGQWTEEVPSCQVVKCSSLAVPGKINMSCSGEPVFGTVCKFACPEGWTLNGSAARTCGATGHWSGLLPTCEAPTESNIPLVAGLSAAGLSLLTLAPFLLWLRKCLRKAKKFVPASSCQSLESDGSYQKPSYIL
Sequence of Tumor necrosis factor (Homo sapiens) (P01375 whole entry, looked up): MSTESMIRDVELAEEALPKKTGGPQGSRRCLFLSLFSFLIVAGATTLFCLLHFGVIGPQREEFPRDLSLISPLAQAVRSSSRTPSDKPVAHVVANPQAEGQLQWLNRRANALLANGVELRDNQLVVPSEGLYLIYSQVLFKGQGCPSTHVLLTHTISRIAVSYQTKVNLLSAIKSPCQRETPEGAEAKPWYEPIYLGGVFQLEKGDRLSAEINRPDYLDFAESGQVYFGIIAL

OCC(O)CC(F)(F)C(F)(F)C(F)(F)C(F)(F)F (stereo not drawn)
inactive: [1] | [2] | [3] | [4] | [5] | [6] | CD38, CD38 (gene 952) | CD40, CD40 (gene 958) | CD69, CD69 (gene 969) | [7] | [8] | [9] | [10] | [11] | [12]

CO[Si](C)(CCC(F)(F)C(F)(F)C(F)(F)C(F)(F)C(F)(F)C(F)(F)F)OC
inactive: [1] | [2] | [3] | [4] | [5] | [6] | CD40, CD40 (gene 958) | CD69, CD69 (gene 969) | [7] | [8] | [9] | [10] | [11] | [13] | [12]

O=C(Cl)C(F)(F)C(F)(F)C(F)(F)C(F)(F)C(F)(F)C(F)(F)C(F)(F)F
inactive: [1] | [2] | [3] | [4] | [5] | [6] | CD38, CD38 (gene 952) | CD40, CD40 (gene 958) | CD69, CD69 (gene 969) | [7] | [8] | [9] | [10] | [11] | [13] | [12]

CCN(CC)c1ccc2c(c1)Oc1cc(N(CC)CC)ccc1C21OC(=O)c2ccccc21
inactive: [1] | [2] | [3] | [5] | [6] | CD38, CD38 (gene 952) | CD40, CD40 (gene 958) | CD69, CD69 (gene 969) | [7] | [8] | [9] | [12]
active: [4] 10 µM | [10] 6.68 µM | [11] 10 µM | [13] 10 µM

NS(=O)(=O)C(F)(F)C(F)(F)C(F)(F)C(F)(F)C(F)(F)C(F)(F)F
active: [1] 30 µM | [2] 10.7 µM and 13.8 µM | [6] 5.95 µM and 46.8 µM | CD40, CD40 (gene 958) 26.3 µM and 30 µM | CD69, CD69 (gene 969) 28.6 µM and 32.5 µM | [8] 41.7 µM and 21.7 µM | [10] 11.8 µM | [12] 55.3 µM
inactive: [1] | [3] | [4] | [5] | [7] | [9] | [10] | [12]

Cc1ccc(S(=O)(=O)C(I)I)cc1
inactive: [2] | [5]
active: [1] 3.77 µM | [3] 2.3 µM | [4] 3.07 µM | [6] 3.03 µM | CD38, CD38 (gene 952) 2.99 µM | CD40, CD40 (gene 958) 2.98 µM | CD69, CD69 (gene 969) 3.25 µM | [7] 3.7 µM | [8] 5.14 µM | [9] 6.86 µM | [10] 1.43 µM | [11] 4.27 µM | [12] 5.34 µM

NC(=O)C(F)(F)C(F)(F)C(F)(F)C(F)(F)C(N)=O
active: [3] 0.393 µM
inactive: [1] | [2] | [3] | [4] | [5] | [6] | CD38, CD38 (gene 952) | CD40, CD40 (gene 958) | CD69, CD69 (gene 969) | [7] | [8] | [9] | [10] | [13] | [12]

FC(F)(F)C(F)(F)C(F)(F)CC1CO1 (stereo not drawn)
inactive: [1] | [2] | [3] | [4] | [5] | [6] | CD38, CD38 (gene 952) | CD40, CD40 (gene 958) | CD69, CD69 (gene 969) | [7] | [8] | [9] | [10] | [11] | [13] | [12]

OCCCC(F)(F)C(F)(F)C(F)(F)C(F)(F)C(F)(F)C(F)(F)C(F)(F)C(F)(F)F
inactive: [2]
active: [1] 29.9 µM and 44.8 µM | [3] 44.2 µM and 22.5 µM | [4] 39.3 µM and 23.2 µM | [5] 29.7 µM and 19.9 µM | [6] 41.4 µM and 23.6 µM | CD38, CD38 (gene 952) 44.8 µM and 26 µM | CD40, CD40 (gene 958) 43.8 µM and 45.5 µM | CD69, CD69 (gene 969) 45.5 µM and 46.7 µM | [7] 23.2 µM and 51.9 µM | [8] 52 µM and 54 µM | [9] 53.4 µM and 53.2 µM | [10] 17.3 µM and 14.4 µM | [11] 43.2 µM and 37 µM | [12] 27 µM and 47.8 µM

CNS(=O)(=O)C(F)(F)C(F)(F)C(F)(F)C(F)(F)C(F)(F)C(F)(F)C(F)(F)C(F)(F)F
inactive: [1] | [2] | [3] | [4] | [5] | [6] | CD38, CD38 (gene 952) | CD40, CD40 (gene 958) | CD69, CD69 (gene 969) | [7] | [8] | [9] | [10] | [12]

NC(=O)C(F)(F)C(F)(F)C(F)(F)C(F)F
inactive: [1] | [2] | [3] | [4] | [5] | [6] | CD38, CD38 (gene 952) | CD40, CD40 (gene 958) | CD69, CD69 (gene 969) | [7] | [8] | [9] | [10] | [12]

O=C=NCc1cccc(CN=C=O)c1
inactive: [1] | [2] | [3] | [4] | [5] | [6] | CD38, CD38 (gene 952) | CD40, CD40 (gene 958) | CD69, CD69 (gene 969) | [7] | [8] | [9] | [10] | [13] | [12]
